The campaign covered roughly 310,000 compounds. About 14,000 (4.5%) showed an effect of 50% or more. The effect is printed as a negative number. Only a selection was taken, and strong results are over-represented in it overall.
Target: human ether-à-go-go-related gene (hERG) potassium channel (human, UniProt Q12809)
Test: primary screen, population patch clamp on CHO cells stably expressing hERG; higher = less effect of the substance
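Also: peak tail current of the secondary pulse compared with the same well before compound.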

human ether-à-go-go-related gene (hERG) potassium channel, sequence (Q12809 whole entry, looked up): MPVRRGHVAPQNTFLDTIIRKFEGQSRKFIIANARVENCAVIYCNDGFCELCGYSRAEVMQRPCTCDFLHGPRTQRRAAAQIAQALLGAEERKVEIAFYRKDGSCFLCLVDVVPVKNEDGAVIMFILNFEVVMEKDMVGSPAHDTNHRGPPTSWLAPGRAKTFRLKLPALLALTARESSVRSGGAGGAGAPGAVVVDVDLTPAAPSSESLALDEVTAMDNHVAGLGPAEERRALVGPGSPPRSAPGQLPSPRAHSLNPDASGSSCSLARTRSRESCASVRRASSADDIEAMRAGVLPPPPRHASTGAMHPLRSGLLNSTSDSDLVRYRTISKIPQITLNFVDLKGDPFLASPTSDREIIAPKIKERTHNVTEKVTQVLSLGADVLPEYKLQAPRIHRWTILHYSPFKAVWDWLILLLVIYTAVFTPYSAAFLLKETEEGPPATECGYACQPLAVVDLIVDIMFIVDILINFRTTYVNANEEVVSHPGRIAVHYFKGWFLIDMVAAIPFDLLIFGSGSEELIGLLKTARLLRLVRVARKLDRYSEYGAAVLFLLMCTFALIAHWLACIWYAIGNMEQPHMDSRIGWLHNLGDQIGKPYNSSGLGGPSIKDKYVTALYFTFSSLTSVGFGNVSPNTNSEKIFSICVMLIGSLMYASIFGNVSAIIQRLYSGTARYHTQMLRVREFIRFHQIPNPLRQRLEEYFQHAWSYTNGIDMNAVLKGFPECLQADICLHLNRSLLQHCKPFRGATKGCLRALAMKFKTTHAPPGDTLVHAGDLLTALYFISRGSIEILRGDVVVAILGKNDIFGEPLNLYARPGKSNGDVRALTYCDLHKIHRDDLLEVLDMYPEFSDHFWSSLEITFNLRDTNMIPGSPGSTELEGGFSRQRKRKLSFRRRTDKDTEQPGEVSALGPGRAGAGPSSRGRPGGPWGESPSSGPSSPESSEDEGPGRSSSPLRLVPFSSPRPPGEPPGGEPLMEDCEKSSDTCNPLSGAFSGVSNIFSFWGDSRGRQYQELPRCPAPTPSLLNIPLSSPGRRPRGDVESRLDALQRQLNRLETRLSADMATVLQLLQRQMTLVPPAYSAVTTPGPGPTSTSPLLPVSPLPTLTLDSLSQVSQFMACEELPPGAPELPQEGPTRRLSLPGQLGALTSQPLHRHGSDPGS

| SMILES | hERG current change (%, negative = inhibition) at 10uM |
| --- | --- |
| COc1ccc(CNC(=O)C2=CC(c3ccc(OC)cc3)=NS(=O)(=O)N2C)cc1 | -54.5% |
| Cc1ccc2c(c1)N(CCC(=O)NCCCN1CCCC1)C(=O)C(C)O2 (stereo not shown) | 22.4% |
| Cc1cc(C)cc(NC(=O)COC(=O)CC2CCCC2)c1 | -0.633% |
| CCOC(=O)c1c(NC(C)=O)sc2c(OCC(O)CNC(C)(C)C)c(Br)ccc12 (stereo not shown) | -11.8% |
| O=C(CSc1nc2c([nH]c3ccccc32)c(=O)n1-c1ccccc1)NCC1CCCO1 (stereo not shown) | 3.52% |
| CCOC(=O)c1ccc(Oc2coc3cc(O)ccc3c2=O)cc1 | 17.6% |
| O=C(/C=C/c1ccc([N+](=O)[O-])cc1)N1CCN(c2ccccc2F)CC1 | -34.2% |
| CC(C)(CO)NCc1cc(Br)ccc1OCc1ccccc1.Cl | -35.5% |
| CCOc1cc(NC(=S)NCC(C)C)c(OCC)cc1NC(=O)c1cccs1 | 13.2% |
| CC(C)(C)C1CCC(=NNC(=O)CN(c2ccccc2)S(=O)(=O)c2ccccc2[N+](=O)[O-])CC1 (stereo not shown) | 6.69% |
| Cc1cccc(OCC(=O)N2CCCc3ccccc32)c1 | 8.85% |
| CCN1CCN(c2ncc(C(=O)Nc3c(F)cc(F)cc3Br)c3ccccc23)CC1 | -60% |
| Cc1nc2ccccc2c(=O)n1/N=C/c1ccc(O)cc1O | 10.4% |
| COc1ccc(N2CCN(C(=O)CCc3ccccc3)CC2)cc1 | -9.27% |
| Cc1ccc(CN2CCC(NC(=O)c3ccccc3)CC2)cc1 | -75% |
| CC(C)(C)NC(=O)COC(=O)c1ccccc1NC(=O)c1ccco1 | -7.06% |
| C=CCNC(=O)c1ccc(N(C)S(=O)(=O)c2ccc(OC)cc2)cc1 | -57.4% |
| Cc1ccc2[nH]c3c(N4CCOCC4)ncnc3c2c1 | -0.757% |
| O=C(NCCc1c[nH]c2ccccc12)/C(=C/c1cccnc1)NC(=O)c1ccccc1 | -14.3% |
| Cc1cccc(OCC(=O)Nc2ccc(N3CCN(C(=O)c4ccccc4)CC3)cc2)c1C | 3.45% |
| CCOc1ccc2c(c1)C(N(CCN1CCOCC1)C(=O)Nc1ccccc1)CC(C)(C)O2 (stereo not shown) | -19.1% |
| Cc1cc(=O)oc2cc(NC(=O)c3ccccc3OC(F)F)ccc12 | 26.9% |

| SMILES | hERG current change (%, negative = inhibition) at 10uM |
| --- | --- |
| COc1cc2ccccc2cc1C(=O)N1CCCC1 | 7.7% |
| C/C(=N\NC(=O)c1ccc(CN2CCOCC2)cc1)c1ccc([N+](=O)[O-])cc1 | -7.18% |
| COc1ccc([N+](=O)[O-])cc1NC(=O)c1cccs1 | 4.41% |
| CC(C)NCc1cccc([N+](=O)[O-])c1.O=C(O)C(=O)O | 3.39% |
| CCOc1ccc(N(CC(=O)NCc2ccc(OC)cc2)C(=O)CCC(=O)Nc2nccs2)cc1 | 8.55% |
| N#CCC(=O)Nc1ccc(C(=O)OCC(=O)Nc2ccccc2-c2ccccc2)cc1 | 9.2% |
| OCC1(Cc2ccc(F)cc2F)CCCN(CCCc2ccccc2)C1 (stereo not shown) | -82.9% |
| CCOc1ccc(/C=N/NC(=O)CN2CCCCCCC2)cc1 | -63% |
| Cc1ccc(NC(=O)CC(=O)Nc2ccc(C)c(C)c2)cc1C | 11.7% |
| COc1ccc(-c2cc(=NC(CC(C)C)C(=O)O)c3cc(C)ccc3o2)cc1 (stereo not shown) | -56.5% |
| CSC1=C(C#N)C(c2ccccc2Cl)C2=C(N1)c1ccccc1C2=O (stereo not shown) | 6.44% |
| CCOc1cc2c(C#N)c(N3CCNCC3)nc(N)c2c(N)n1 | 5.41% |
| CCCn1cnc2cc(NCc3cccc(OC)c3O)ccc21 | -29.3% |
| CC(=O)Oc1ccc2c(=O)oc(-c3ccc([N+](=O)[O-])cc3)nc2c1 | 1.56% |
| Cc1ccc(-c2nnc(SCC(=O)Nc3nccs3)n2N)cc1 | -10.4% |
| COc1ccccc1NC(=O)Cn1c(C)nc2c(sc(=S)n2Cc2ccco2)c1=O | -32.6% |
| O=C(/C=C/c1ccccc1[N+](=O)[O-])NCC1CCCO1 (stereo not shown) | -3.47% |
| O=C(O)c1cccc(CSc2nnc(-c3ccc(Cl)cc3)o2)c1 | 12.5% |
| CC(=O)Nc1ccc(S(=O)(=O)N2CCC(C(=O)NCCc3ccc(Cl)cc3)CC2)cc1 | 5.7% |
| CN1CCN(Cc2c(O)ccc3occ(C(=O)c4ccccc4)c23)CC1 | -39.3% |
| Clc1ccccc1OCCCCN1CCCC1 | -29.6% |

Source: paper PMC4336329 (PLoS ONE, 2015)
